From the supplement of paper PMC10338343
± gives the standard deviation.

Key:
[1] = test system: MILI (PIWIL2) piRISC loaded with piRNA #1 (26 nt); assay: pre-steady-state target cleavage rate (min^-1); guide: piRNA #1 5'p-UGAGGUAGUAGGUUGUAUAGUAUCCA; higher = faster piRNA-guided slicing of the target; details: auxiliary factor: 500 nM mouse GTSF1
How it was run: (§1)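 Cleave-'n-Seq used a transcribed, DNA-blocked target RNA library at 0.1 nM and active affinity-purified piRISC with one synthetic guide at 1 nM, with or without 500 nM GTSF1 partner protein, in HEPES–potassium acetate buffer at 33 °C for 0–8 or 0–960 min. Uncleaved targets were sequenced and normalised to depth and to weakly complementary targets, and three trials were pooled with k3 capped at 0.0001 min^-1. The pre-steady-state cleavage rate was estimated by a burst-and-steady-state fit.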

[2] = test system: EfPiwi piRISC loaded with piRNA #1 (26 nt); assay: pre-steady-state target cleavage rate (min^-1); auxiliary factor: 500 nM Ephydatia muelleri Gtsf1; guide: piRNA #1 5'p-UGAGGUAGUAGGUUGUAUAGUAUCCA; MIWI and MILI are mouse PIWI proteins and EfPiwi is from a freshwater sponge; tags in brackets are library labels; higher = faster piRNA-guided slicing of the target
How it was run: as §1

Sequence	pre-steady-state target cleavage rate [1]	pre-steady-state target cleavage rate [2]
GGAGACGAUACUAAACAACCUACUACCUCA	0.207 ± 0.016	0.0292 ± 0.012
GGAGACCUAUGAUAUGUUGCUACUCCUCA	< 0.0001	
GGAGAGGAUAGUAUACAACCUACUACGUCA	0.0614 ± 0.0098	0.0031 ± 0.0021
GGAGACCAUACUAUACAACCUACUGACCUCA	0.0765 ± 0.017	0.0102 ± 0.0061
GGAGACCUAUGUAUACAACCUACCUACCUCA	0.0358 ± 0.0076	
GGAGAGGAAUGUAUACAACCUACUACCUCA	0.0539 ± 0.0062	0.0061 ± 0.0042
GGAGUCGAUACUAUACAACCUACUACCUCA	0.18 ± 0.013	0.106 ± 0.034
GGAGAGGAUACUAUACAACCUACUACCAGA	0.0384 ± 0.0076	0.00451 ± 0.0018
GGAGACCUAACGAUACAACCUACUACCUCA	0.257 ± 0.053	0.0136 ± 0.0071
GGAGUGGAUAGUAUACUACCUACUACCUCA	0.113 ± 0.0097	0.00287 ± 0.0021
GGAGUGGAUACUUUACAACCUUCUACCUCA	0.0065 ± 0.0017	0.00301 ± 0.0026
GGAGACCUAACUAUACAACCUACUACCUCG [g2:g21:cont:t1G]	0.189 ± 0.035	0.0178 ± 0.0076
GGAGUGGAUACUAUACAACCUACUACUUCA	0.103 ± 0.0082	0.104 ± 0.042
GGAGACCUAUGAUAACUUGCUACUACCUCA	< 0.0001	
GGAGACCAUUCUAAACAACCUACUACCUCA	0.0936 ± 0.012	0.00894 ± 0.0049
GGAGAGUGAUACUAUACAACCUACUACCUCA	0.227 ± 0.016	0.171 ± 0.053
GGAGACCAUACUAUACUACCUACUACCUGA	0.134 ± 0.019	0.00271 ± 0.0014
GGAGUGGAUACUAUACUACCUAGUACCUCA	0.0719 ± 0.013	0.00311 ± 0.0019
GGAGACCUUAGUAUACAACCUACUACCUCA	0.0889 ± 0.0097	0.0563 ± 0.02
GGAGACCUAACUAUACAACCUACUACCUUA	0.12 ± 0.028	0.0211 ± 0.0092

Sequence	pre-steady-state target cleavage rate [1]	pre-steady-state target cleavage rate [2]
GGAGAGGAUACUUAUACAACCUACUACCUCA	0.127 ± 0.012	0.112 ± 0.045
GGAGAGGUAACUAUACAACCUACUACCUCA	0.103 ± 0.015	0.00695 ± 0.0039
GGAGACCUUACUAUACAACCUACUAGCCUCA	0.181 ± 0.018	0.00471 ± 0.0044
GGAGAGGAUACUAUAGAACCUUCUACCUCA	0.00389 ± 0.0026	0.003 ± 0.002
GGAGUGGAUACAAUACAACCUAGUACCUCA	0.0718 ± 0.013	0.00305 ± 0.0021
GGAGUGGUUACUAAACAACCUACUACCUCA	0.161 ± 0.0092	0.00439 ± 0.0033
GGAGACCUUACUAUACAACCUACUACCUCG [g2:g22:cont:t1G]	0.173 ± 0.015	0.062 ± 0.022
GGAGACCUAACUAUACAACCUACUACCUCC [g2:g21:cont:t1C]	0.175 ± 0.03	0.00701 ± 0.0033
GGAGACCAUACUAUACAACCUACUAUCCUCA	0.219 ± 0.019	0.00375 ± 0.0028
GGAGUGGAUACUAAACAUCCUACUACCUCA	0.242 ± 0.013	0.0059 ± 0.0024
GGAGACCAAUACUAUACAACCUACUACCUCA	0.193 ± 0.021	0.5 ± 0.18
GGAGUGGUUACUAUACAACGUACUACCUCA	0.0218 ± 0.003	0.00485 ± 0.0014
GGAGUGGAAAGUAUACAACCUACUACCUCA	0.118 ± 0.0086	0.00841 ± 0.0043
GGAGACGAUACUAAACAACCUACUUCCUCA	0.0843 ± 0.021	0.00245 ± 0.0022
GGAGUGGAUACUAUACAACCAACUACGUCA	0.00435 ± 0.0018	0.00367 ± 0.0011
GGAGACGAUACUAUACAACCUACAUACCUCA	0.153 ± 0.016	0.00413 ± 0.0021
GGAGACGAUACUAUACAACCUAACUACCUCA	0.0232 ± 0.0036	0.0045 ± 0.0021
GGAGUGGUUACUAUACAUCCUACUACCUCA	0.295 ± 0.014	0.00608 ± 0.0026
GGAGACCUAACUAUUACAACCUACUACCUCA	0.099 ± 0.023	0.0205 ± 0.0091
GGAGACGAUUCUAUACAUCCUACUACCUCA	0.267 ± 0.018	0.00332 ± 0.0024

Sequence	pre-steady-state target cleavage rate [1]	pre-steady-state target cleavage rate [2]
GGAGACGAAACUAUACAACCUACUAGCUCA	0.083 ± 0.025	0.00368 ± 0.0023
GGAGACCAUACUAUACUACCUAGUACCUCA	0.0453 ± 0.0095	0.00377 ± 0.0033
GGAGACGAUACUUAACAACCUACUACCUCA	0.134 ± 0.013	0.00683 ± 0.0038
GGAGACCUAUCUAUACAACCUACUACCGUCA	0.141 ± 0.019	0.00478 ± 0.0036
GGAGACGAUACUAUACAUGCUACUACCUCA	0.115 ± 0.01	0.00483 ± 0.0015
GGAGACGAUACUAUAGAACCAACUACCUCA	0.00326 ± 0.0028	0.00377 ± 0.002
GGAGACGAUACUAUACAACCCACUACCUCA	0.0178 ± 0.0039	0.00638 ± 0.0022
GGAGACCUUACUAUUACAACCUACUACCUCA	0.117 ± 0.01	0.00484 ± 0.0035
GGAGAGGAUACUAAACAACCAACUACCUCA	0.00772 ± 0.0023	0.00246 ± 0.0017
GGAGACCAUACUAUAGAACCUACUACCUCA	0.116 ± 0.016	0.00367 ± 0.0017
GGAGAGGAUACUAUGACAACCUACUACCUCA	0.143 ± 0.013	0.102 ± 0.041
GGAGACGAUACUUUACAAGCUACUACCUCA	0.235 ± 0.015	0.00342 ± 0.0026
GGAGACCUAUCUAUACAAGCUACUACCUGA	0.125 ± 0.019	0.00244 ± 0.0023
GGAGACCUAACUAUACAACGUACUACCUCA	0.0137 ± 0.0057	0.00454 ± 0.0022
GGAGACCUAACUAUACAACGUACUACGUCA	0.00454 ± 0.0043	0.00291 ± 0.0026
GGAGACGAUACUAAACAACCAACUACCUCA	0.00769 ± 0.0028	0.0024 ± 0.0017
GGAGUGGAUACUAUACAACCUACUACCUUCA	0.128 ± 0.01	0.168 ± 0.061
GGAGACGAUACAAUACAACCUAGUACCUCA	0.0665 ± 0.011	0.00289 ± 0.0015
